According to PubChem BioAssay AID639 (Emory University Molecular Libraries Screening Center, 2007):
Hit rate of the full screen: of about 86,000 compounds, about 1,200 (1.4%) were called active. This is one part of a sample in which actives are shown more often than they occur. Values without a mark were called inactive. Cut-off read from the data, not from the text of the source: active = activity above about 200%; inactive = the rest.

Target: Estrogen receptor (Homo sapiens) (UniProt P03372)
Assay: enhancers of ERα–SRC-1 coactivator binding, primary screen, biochemical, TR-FRET, ERα LBD, low estradiol (AID 639);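 note: binding measured in presence of low estradiol as agonist stimulus; 0% = peptide alone without receptor and 100% = receptor with peptide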
Conditions: TR-FRET ERalpha-LBD/SRC-Cy5 coactivator binding, 2 h; at 25.6 µM; stronger effect = higher value; 100 = basal binding, no effect

Chain of Estrogen receptor (Homo sapiens) (P03372 whole entry, looked up, the tested form may be a part): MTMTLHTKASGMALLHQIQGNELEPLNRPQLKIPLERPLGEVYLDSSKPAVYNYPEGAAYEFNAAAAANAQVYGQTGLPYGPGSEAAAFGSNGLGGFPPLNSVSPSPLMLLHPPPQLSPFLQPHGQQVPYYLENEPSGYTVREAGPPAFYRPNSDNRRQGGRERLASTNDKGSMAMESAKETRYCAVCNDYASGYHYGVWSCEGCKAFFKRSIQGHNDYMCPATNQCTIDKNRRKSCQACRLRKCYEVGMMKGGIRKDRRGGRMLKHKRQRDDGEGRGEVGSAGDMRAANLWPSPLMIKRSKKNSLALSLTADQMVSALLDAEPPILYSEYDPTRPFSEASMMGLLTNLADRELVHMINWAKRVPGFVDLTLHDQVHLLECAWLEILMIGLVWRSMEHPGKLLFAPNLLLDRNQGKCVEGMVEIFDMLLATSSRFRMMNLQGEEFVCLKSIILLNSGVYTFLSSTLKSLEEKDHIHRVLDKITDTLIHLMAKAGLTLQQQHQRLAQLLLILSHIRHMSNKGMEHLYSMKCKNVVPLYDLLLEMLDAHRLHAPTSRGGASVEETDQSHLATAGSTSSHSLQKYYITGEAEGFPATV

Compound	coactivator binding (% of control)
CC(C)C(c1nnnn1CCc1ccccc1)N1CCN(C(=O)c2ccco2)CC1 (stereo unspecified)	118%
CC(=O)c1ccc(S(=O)(=O)N2CCN(c3nc4c(C)c(C)ccc4cc3C#N)CC2)cc1	225% [fluorescence artefact?] (active)
Cc1cc(C)nc(N2CCN(c3ncnc4c3oc3ccccc34)CC2)n1	144%
COCCn1c(C)cc(C(=O)CSc2ncnc3sc4c(c23)CCC4)c1C	409% [fluorescence artefact?] (active)
Cn1c(C(=O)NCCc2ccsc2)cc2c(=O)n(C)c3ccccc3c21	278% (active)
CCOc1ccc(NC(=O)CN(C)CC(=O)Nc2cccc(Cl)c2C)cc1OCC	105%
O=C(NCc1ccco1)c1cc(-c2cccnc2)nc2ccc(Cl)cc12	128%
c1ccc(-c2noc(-c3cccs3)n2)nc1	118%
O=S(=O)(NCCc1ccccc1)c1ccccc1	245% [fluorescence artefact?] (active)
Cc1ccc(Cn2c(NC(=O)c3ccco3)nc3ccccc32)cc1	316% (active)
O=C(NCCc1ccc(Cl)cc1)C1CC(=O)N(C2CCCCC2)C1 (stereo unspecified)	133%
Cc1c(-c2ccccc2)nc(N)c(C#N)c1-c1cccs1	155%
N#C/C(=C1\CCCN1)c1nc(-c2ccccc2)cs1	116%
O=C(c1ccc2c(c1)OCO2)N1CCN(C(=O)c2ccco2)CC1	103%
CC(C)N1C(=S)SC(C)(C)C1n1oc(=O)n(-c2ccc(Cl)c(Cl)c2)c1=O (stereo unspecified)	113%
COc1cc(OC)c(NC(=O)c2ccc(Br)o2)cc1Cl	112%
Cc1cc(C)nc(-n2nc(C)cc2NC(=O)c2ccc(Br)o2)n1	427% (active)
O=C1/C(=C/c2cccs2)CCc2ccccc21	66.3%
CCOC(=O)c1cnc(-n2nc(C)cc2C)nc1Nc1cccc(C(C)=O)c1	868% [fluorescence artefact?] (active)
Cc1cc(=O)oc2cc(OCC3CC(c4ccccc4Cl)=NO3)ccc12 (stereo unspecified)	117%
O=c1c(-c2ccc3c(c2)OCCO3)c(C(F)(F)F)oc2cc(O)cc(O)c12	346% [fluorescence artefact?] (active)
O=c1[nH][nH]c(C(F)(F)F)c1C=NCc1ccccc1Cl	109%
CCN1CCN(Cc2c(O)ccc3c(=O)c(-c4ccc(OC)c(OC)c4)c(C(F)(F)F)oc23)CC1	109%

Compound	coactivator binding (% of control)
O=S(=O)(NC1CCCCC1)c1ccc(F)c2ccccc12	91.4%
O=C(Oc1ccc(-c2nc(-c3ccccn3)no2)cc1)c1ccccc1	210% (active)
Cc1ccc(C2=CSC3=NS(=O)(=O)CCN23)cc1C	100%
COc1ccc(C2(CNC(=O)C(c3ccccc3)c3ccccc3)CCOCC2)cc1OC	103%
Fc1ccc(-c2nnc3sc(-c4ccc5c(c4)OCO5)nn23)cc1	258% (active)
Cc1ccc(C)c(NC2=NCC(=O)N2c2ccc3c(c2)OCCO3)c1	103%
CCCn1c(SCC(=O)Nc2cccc(C(=O)OCC)c2)nnc1-c1ccoc1C	97.2%
COc1ccc(OC(C)C(=O)Nc2cccnc2)cc1 (stereo unspecified)	102%
COC(=O)c1nc2ccccc2s1	116%
CC(C)OCCCNC(=O)C1CC(=O)N(C2CCCCCCC2)C1 (stereo unspecified)	80.7%
N#CC(=C1CCCC1)c1nc(-c2ccc(Cl)cc2)cs1	103%
COCCNC(=O)Cn1cc(C(=O)c2cccs2)c2ccccc21	102%
CCS(=O)(=O)N1CCC(C(=O)N2CCN(c3ccccc3)CC2)CC1	103%
O=C(CSc1nnc(-c2cnccn2)n1Cc1ccco1)c1ccc(Cl)c(Cl)c1	137%
Cc1ccc(OCC(=O)Nc2ccc(-c3nnc(-c4ccco4)o3)cc2)cc1	172%
N#CC(=C1SC=CS1)c1nc(-c2ccccc2)cs1	206% (active)
COc1ccc(-n2c(C)cc(C(=O)CSc3nnc(-c4cccs4)o3)c2C)cc1	201% (active)
CCOC(=O)c1nnn(-c2nonc2-n2cccc2)c1CN1CCC(C(=O)OCC)CC1	114%
O=c1[nH]c(SCc2ccccc2)nnc1-c1ccccc1	103%
O=C(CSc1nnc(-c2ccc(NS(=O)(=O)c3ccccc3)cc2)o1)NCC1CCCO1 (stereo unspecified)	103%
CCSc1nnc(NC(=O)Cc2ccccc2OC)s1	246% [fluorescence artefact?] (active)
CCSc1nc(-c2ccc(OC)cc2)cc(-c2ccc(OC)cc2)c1C#N	371% [fluorescence artefact?] (active)
CCc1nnc(NC(=O)CSc2nc3ccccc3c(=O)n2CCCOC)s1	102%

Compound	coactivator binding (% of control)
O=C(c1cc2c(s1)CCC2)N1CCN(c2ccccc2)CC1	19.5%
CCOc1ccc(-n2c(N)c(C(=O)NCC3CCCO3)sc2=S)cc1 (stereo unspecified)	99.2%
CCOCCCNC(=O)C(NC(=O)c1ccc(=O)[nH]c1)c1ccc(C)cc1 (stereo unspecified)	107%
CCCNC(=S)N1CCC(NC(=O)C23CC4CC(CC(C4)C2)C3)CC1	108%
CCCOc1ccc(N2C(=O)CC(N(CCc3ccc(S(N)(=O)=O)cc3)C(C)=O)C2=O)cc1 (stereo unspecified)	126%
CC1CCN(C(=O)c2cc3nc(C4CC4)cc(C(F)(F)F)n3n2)CC1	93.5%
COc1ccc(-c2nnc(SCC(=O)c3cccs3)o2)c(OC)c1	94.7%
CCOc1ccc(NC(=O)Nc2cc(C)on2)cc1	107%
CC1(C)CC(=O)C=C(N2CCCC2)C1	101%
Cc1cccc(-n2ncc3c(N4CCc5ccccc54)ncnc32)c1	137%
Cc1nc2c(-c3ccc(F)cc3)c(C)nn2c(C)c1CCC(=O)NCc1ccco1	96.1%
CCCc1nc(NCc2ccc3c(c2)OCO3)c2nnn(Cc3ccccc3Cl)c2n1	118%
COc1ccc(-c2nn3c(-c4ccccc4)nnc3s2)cc1OC	123%
Fc1ccc(-n2c(Cc3ccccc3)nnc2SCc2nc(-c3ccc(Cl)cc3)no2)cc1	95.3%
CCn1c(=O)cc(OCC(=O)NCCCN2CCN(c3cccc(Cl)c3)CC2)c2ccccc21	107%
CC(=O)c1ccc(-n2nnnc2SCC(=O)N2CCN(C(=O)c3ccco3)CC2)cc1	102%
Cc1cc(C)c2c(n1)nn1c(N3CCN(c4cccc(Cl)c4)CC3)cc(C)nc21	169%
O=C(OC1CCCCC1=O)c1cccc(S(=O)(=O)NCc2ccccc2)c1 (stereo unspecified)	96.6%
CO/N=C(/CS(=O)(=O)c1ccc(Br)cc1)c1ccc(OC)cc1	94.8%
Cc1cc(NS(=O)(=O)c2ccccc2)no1	122%
O=C(C(NS(=O)(=O)c1cccc2nsnc12)c1ccccc1)N1CCN(c2ccccc2)CC1 (stereo unspecified)	102%
CCOc1ccc(CC(=O)Nc2ccc(S(=O)(=O)Nc3cc(C)on3)cc2)cc1OCC	311% [fluorescence artefact?] (active)
CCOC(=O)c1c(C)oc2cc(Br)c(OCC(N)=O)cc12	156%

Compound	coactivator binding (% of control)
CCCCc1nc(NCCN)c(C#N)c2c1CSC(C)(C)C2	85.4%
CCOc1ccccc1C1C(C(=O)OC)=CN(C)C=C1C(=O)OC	93.7%
COCCn1c(SCc2nnc(-c3ccc(OC)c(OC)c3)o2)nc2sc3c(c2c1=O)CCC3	94.4%
CCOc1ccc(NC(=O)C2CCCN(C(=O)Nc3ccccc3)C2)cc1 (stereo unspecified)	106%
Cc1cccc(-c2nc3c(c(SCC(=O)N4CCOCC4)n2)CCCC3)c1	94.4%
CCOC(=O)c1nnn(-c2nonc2OC)c1-c1ccccc1	102%
O=C(O)CSc1nccn1-c1cccc(Cl)c1	100%
CC(=O)Nc1ccc(NC(=O)c2sc3nc4c(c(-c5ccc(C)cc5)c3c2N)CCC4)cc1	1100% [fluorescence artefact?] (active)
CN(C)c1ccc(CNC2C3CC4CC(C3)CC2C4)cc1 (stereo unspecified)	105%
CCCC1(C(=O)OCC)NC(c2ccc(N(C)C)cc2)C2C(=O)N(c3ccc4c(c3)OCCO4)C(=O)C21 (stereo unspecified)	117%
COc1ccc(CC(=O)Nc2ccc(-c3nnc(-c4ccccc4)o3)cc2)cc1	184%
CC(C)C[C@@H](N)c1nnc(SCC(=O)c2ccc(Cl)cc2)o1	100%
CCOc1cc(C(=O)Nc2c(C)ccc3nsnc23)cc(OCC)c1OCC	78.1%
C/C(=N\NC(=O)c1ccc(C)cc1)C1C(=O)c2ccccc2C1=O	71.8%
CCOC(=O)C1=C(c2ccccc2)O/C(=C(/C(=O)OC)C(F)(F)F)S1	360% [fluorescence artefact?] (active)
O=C(CN1CCCCC1)N1c2ccccc2Sc2ccc(C(F)(F)F)cc21	113%
COc1ccc(-n2ncc3c(N4CCc5ccccc54)ncnc32)cc1	200% [fluorescence artefact?] (active)
CCn1c(SCC(=O)Nc2cccc(F)c2)nnc1-c1cc2cc(Br)ccc2o1	476% (active)
Cc1cc(C)n(-c2nc(O)cc(=O)[nH]2)n1	103%
COc1ccc(C(=O)N2CC3(C)CC2CC(C)(C)C3)cc1OC (stereo unspecified)	118%
CCOc1ccc(N=C2NC(=O)S/C2=C\c2ccc(O)cc2)cc1	179%
COc1ccc(N2CCN(C(=O)CSc3nc4cc(OC)c(OC)cc4cc3C#N)CC2)cc1	101%
